From PubChem BioAssay (Tox21)
Records with an inconclusive call do not appear. A call without a number means that no potency is given here. Active and inactive are the calls of the source. Unless noted, calls follow the shape of the dose curve; as a rule, active = well fitted curve in the direction sought with a large enough effect in the repeat runs; inconclusive = weak or mixed curves; inactive = no such curve, though single readings can be large; an effect the other way counts as inactive or inconclusive.

What was measured:
[1] = target: Acetylcholinesterase (Homo sapiens) (UniProt P22303); test: Acetylcholinesterase (AChE) small molecule antagonists: fluorescence cell-based qHTS assay (AID 1347398; calls by dose curve; also: nearly all actives have a fitted effect of over 50% in size); conditions: Potency: AChE activity
Chain of Acetylcholinesterase (Homo sapiens) (P22303 whole entry, looked up): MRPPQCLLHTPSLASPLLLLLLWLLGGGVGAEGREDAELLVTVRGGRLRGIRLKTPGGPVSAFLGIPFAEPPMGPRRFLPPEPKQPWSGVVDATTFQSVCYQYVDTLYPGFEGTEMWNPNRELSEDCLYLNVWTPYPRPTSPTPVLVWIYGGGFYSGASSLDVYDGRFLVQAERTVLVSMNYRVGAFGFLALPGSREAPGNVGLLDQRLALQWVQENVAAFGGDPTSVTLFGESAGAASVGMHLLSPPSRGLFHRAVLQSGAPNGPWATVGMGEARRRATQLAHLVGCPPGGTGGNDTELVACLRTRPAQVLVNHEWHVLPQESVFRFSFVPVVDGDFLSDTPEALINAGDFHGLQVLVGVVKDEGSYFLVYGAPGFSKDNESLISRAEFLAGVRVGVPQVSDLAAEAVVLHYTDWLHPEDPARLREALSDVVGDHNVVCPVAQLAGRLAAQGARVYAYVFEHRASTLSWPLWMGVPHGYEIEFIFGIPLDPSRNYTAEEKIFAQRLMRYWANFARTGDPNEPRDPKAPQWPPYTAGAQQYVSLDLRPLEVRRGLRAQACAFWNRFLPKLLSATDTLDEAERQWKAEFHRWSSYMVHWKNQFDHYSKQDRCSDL
Summary of the method: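 Read-out is Thiolite Green fluorescence at Ex/Em = 490/520 nm, formed by reaction with thiocholine released when cellular AChE in SH-SY5Y cells hydrolyzes acetylthiocholine. Compounds were preincubated 30 min at 37 C before substrate.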

[2] = target: Acetylcholinesterase (Homo sapiens) (UniProt P22303); test: Acetylcholinesterase (AChE) small molecule antagonists: enzyme-based qHTS assay with human liver microsomes (AID 1347399; calls by dose curve; also: nearly all actives have a fitted effect of over 60% in size); conditions: Potency: qHTS inhibition
Summary of the method: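 Recombinant human AChE (50 mU/mL in the enzyme mix) and human liver microsomes (0.25 mg/mL final) were preincubated with compound and NADPH (0.25 mg/mL final) for 30 min at 37 C. Acetylthiocholine/DTNB was then added; thiocholine was read colorimetrically after 10 min at room temperature.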

[3] = target: Cytochrome P450 2C19 (Homo sapiens) (UniProt P33261); test: Cytochrome P450 Family 2 Subfamily C Member 19 (CYP2C19) small molecule antagonists: luciferase reporter qHTS assay (AID 1671197); also: nearly all actives have a fitted effect of over 65% in size
Chain of Cytochrome P450 2C19 (Homo sapiens) (P33261 whole entry, looked up): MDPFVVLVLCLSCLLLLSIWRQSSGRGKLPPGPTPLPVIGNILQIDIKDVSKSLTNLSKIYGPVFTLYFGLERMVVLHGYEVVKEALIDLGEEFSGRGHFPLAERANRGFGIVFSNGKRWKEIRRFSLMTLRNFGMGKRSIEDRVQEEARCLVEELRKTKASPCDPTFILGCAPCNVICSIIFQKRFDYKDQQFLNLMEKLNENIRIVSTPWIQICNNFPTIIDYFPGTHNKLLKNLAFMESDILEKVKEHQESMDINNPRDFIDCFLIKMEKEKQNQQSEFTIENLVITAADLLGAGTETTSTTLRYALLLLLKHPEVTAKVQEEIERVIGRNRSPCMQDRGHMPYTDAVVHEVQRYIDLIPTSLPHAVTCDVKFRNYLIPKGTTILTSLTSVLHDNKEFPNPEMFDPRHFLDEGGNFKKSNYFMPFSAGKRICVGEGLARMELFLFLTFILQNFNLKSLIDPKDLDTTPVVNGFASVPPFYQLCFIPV
Summary of the method: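 CYP2C19 P450-Glo, 1536-well qHTS. Cpd + enzyme/proluciferin substrate 10 min RT; + NADPH regen, 37C 1 h; stop with luciferin detection reagent, 20 min RT, luminescence (RLU). Pos ctrl ketoconazole.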

[4] = target: Cytochrome P450 2C9 (Homo sapiens) (UniProt P11712); test: Cytochrome P450 Family 2 Subfamily C Member 9 (CYP2C9) small molecule antagonists: luciferase reporter qHTS assay (AID 1671198); also: nearly all actives have a fitted effect of over 50% in size
Chain of Cytochrome P450 2C9 (Homo sapiens) (P11712 whole entry, looked up): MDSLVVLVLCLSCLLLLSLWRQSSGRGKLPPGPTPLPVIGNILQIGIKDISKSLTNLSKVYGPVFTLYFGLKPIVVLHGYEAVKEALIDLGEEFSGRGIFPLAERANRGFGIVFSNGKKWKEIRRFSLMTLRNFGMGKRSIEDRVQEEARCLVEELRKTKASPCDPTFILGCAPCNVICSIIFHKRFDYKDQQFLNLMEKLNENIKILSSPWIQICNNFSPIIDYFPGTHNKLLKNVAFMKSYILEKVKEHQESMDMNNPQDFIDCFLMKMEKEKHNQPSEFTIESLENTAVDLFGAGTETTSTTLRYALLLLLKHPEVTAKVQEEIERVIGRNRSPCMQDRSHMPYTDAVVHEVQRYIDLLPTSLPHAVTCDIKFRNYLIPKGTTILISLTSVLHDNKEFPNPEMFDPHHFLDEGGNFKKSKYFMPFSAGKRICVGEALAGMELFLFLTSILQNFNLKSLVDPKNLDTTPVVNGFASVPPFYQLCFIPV
Summary of the method: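 Enzyme-substrate mix preincubated with compound 10 min at room temperature; reaction started with NADPH regeneration solution, 1 h 37C. Luminescent luciferin product read after 20 min detection reagent.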

[5] = target: Voltage-gated inwardly rectifying potassium channel KCNH2 (Homo sapiens) (UniProt Q12809); test: Human Ether-a-go-go-Related Gene (hERG) channel small molecule antagonists: fluorescence cell-based qHTS assay (AID 1671200); also: nearly all actives have a fitted effect of over 50% in size
Chain of Voltage-gated inwardly rectifying potassium channel KCNH2 (Homo sapiens) (Q12809 whole entry, looked up): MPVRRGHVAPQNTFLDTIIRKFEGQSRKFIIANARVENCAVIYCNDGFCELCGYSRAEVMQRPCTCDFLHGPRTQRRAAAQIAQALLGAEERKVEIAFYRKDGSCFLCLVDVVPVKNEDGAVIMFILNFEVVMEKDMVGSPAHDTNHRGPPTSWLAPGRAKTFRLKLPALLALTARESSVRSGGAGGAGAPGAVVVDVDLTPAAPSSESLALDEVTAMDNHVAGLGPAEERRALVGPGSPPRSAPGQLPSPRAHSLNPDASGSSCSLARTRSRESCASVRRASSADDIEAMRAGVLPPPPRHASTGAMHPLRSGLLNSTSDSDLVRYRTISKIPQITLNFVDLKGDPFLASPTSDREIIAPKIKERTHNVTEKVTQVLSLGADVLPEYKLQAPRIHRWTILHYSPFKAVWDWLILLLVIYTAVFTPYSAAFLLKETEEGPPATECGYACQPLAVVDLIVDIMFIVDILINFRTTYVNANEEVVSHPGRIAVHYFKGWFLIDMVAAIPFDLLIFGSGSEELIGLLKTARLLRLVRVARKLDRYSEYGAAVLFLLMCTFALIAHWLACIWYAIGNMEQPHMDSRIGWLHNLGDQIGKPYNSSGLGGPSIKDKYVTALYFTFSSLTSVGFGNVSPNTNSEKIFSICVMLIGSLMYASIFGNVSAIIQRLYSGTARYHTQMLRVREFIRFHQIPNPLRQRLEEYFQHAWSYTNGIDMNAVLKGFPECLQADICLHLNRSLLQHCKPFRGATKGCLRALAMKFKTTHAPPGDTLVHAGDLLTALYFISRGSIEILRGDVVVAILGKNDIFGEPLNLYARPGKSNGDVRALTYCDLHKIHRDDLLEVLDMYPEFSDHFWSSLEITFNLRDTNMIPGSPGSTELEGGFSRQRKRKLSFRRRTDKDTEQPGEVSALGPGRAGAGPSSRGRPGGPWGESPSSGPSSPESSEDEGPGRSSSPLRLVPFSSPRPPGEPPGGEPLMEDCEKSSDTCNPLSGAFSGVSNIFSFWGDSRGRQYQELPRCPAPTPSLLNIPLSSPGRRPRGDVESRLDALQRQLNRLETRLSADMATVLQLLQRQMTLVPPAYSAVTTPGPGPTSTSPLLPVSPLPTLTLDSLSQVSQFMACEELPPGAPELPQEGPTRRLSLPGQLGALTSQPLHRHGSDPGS
Summary of the method: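 Quantitative HTS in hERG-U2OS cells: thallium entry through the channel reports activity, read as continuous 480/540 nm fluorescence over 2 min after stimulus addition.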

[6] = target: Cytochrome P450 3A4 (Homo sapiens) (UniProt P08684); test: Cytochrome P450 Family 3 Subfamily A Member 4 (CYP3A4) small molecule antagonists: luciferase reporter qHTS assay (AID 1671201); also: nearly all actives have a fitted effect of over 50% in size
Chain of Cytochrome P450 3A4 (Homo sapiens) (P08684 whole entry, looked up): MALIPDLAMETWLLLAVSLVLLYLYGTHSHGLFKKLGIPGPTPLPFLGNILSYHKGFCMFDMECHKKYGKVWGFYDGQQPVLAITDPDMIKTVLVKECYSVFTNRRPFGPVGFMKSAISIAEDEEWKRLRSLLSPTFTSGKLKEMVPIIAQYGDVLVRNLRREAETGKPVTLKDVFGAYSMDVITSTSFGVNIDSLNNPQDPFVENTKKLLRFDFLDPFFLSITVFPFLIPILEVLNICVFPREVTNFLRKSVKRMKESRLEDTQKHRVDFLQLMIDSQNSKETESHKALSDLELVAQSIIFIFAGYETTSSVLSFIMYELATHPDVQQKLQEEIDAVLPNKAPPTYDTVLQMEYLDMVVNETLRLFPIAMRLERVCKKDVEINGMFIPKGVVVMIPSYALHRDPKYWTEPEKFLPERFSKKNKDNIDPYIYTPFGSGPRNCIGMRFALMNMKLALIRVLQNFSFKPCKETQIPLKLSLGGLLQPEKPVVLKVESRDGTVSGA
Summary of the method: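 Inhibition of CYP3A4 is measured as loss of light: the enzyme converts a proluciferin substrate to luciferin, detected luminescently. Reaction ran 1 h at room temperature with NADPH regeneration after a 10 min compound preincubation.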

[7] = target: Cytochrome P450 1A2 (Homo sapiens) (UniProt P05177); test: Cytochrome P450 Family 1 Subfamily A Member 2 (CYP1A2) small molecule antagonists: luciferase reporter qHTS assay (AID 1671199); also: nearly all actives have a fitted effect of over 50% in size
Chain of Cytochrome P450 1A2 (Homo sapiens) (P05177 whole entry, looked up): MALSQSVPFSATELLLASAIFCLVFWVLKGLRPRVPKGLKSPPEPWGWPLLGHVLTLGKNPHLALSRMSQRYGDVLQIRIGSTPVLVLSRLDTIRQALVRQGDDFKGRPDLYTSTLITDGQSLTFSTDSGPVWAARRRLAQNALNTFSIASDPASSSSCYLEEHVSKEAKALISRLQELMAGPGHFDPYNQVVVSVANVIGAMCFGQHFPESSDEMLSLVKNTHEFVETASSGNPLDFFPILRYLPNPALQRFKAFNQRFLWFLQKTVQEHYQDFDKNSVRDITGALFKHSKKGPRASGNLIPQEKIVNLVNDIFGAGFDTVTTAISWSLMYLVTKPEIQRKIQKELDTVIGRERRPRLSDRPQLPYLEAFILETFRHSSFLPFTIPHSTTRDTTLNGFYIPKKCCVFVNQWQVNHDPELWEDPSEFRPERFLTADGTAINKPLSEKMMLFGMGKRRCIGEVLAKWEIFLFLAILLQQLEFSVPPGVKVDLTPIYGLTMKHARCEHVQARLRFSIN
Summary of the method: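 Enzymatic CYP1A2 assay, human, luminescent: 10 min compound–enzyme–substrate preincubation, 1 h NADPH-dependent turnover, 20 min detection step, room temperature throughout. Reduced light indicates lower CYP1A2 activity.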

[8] = target: Cytochrome P450 2D6 (Homo sapiens) (UniProt P10635); test: Cytochrome P450 Family 2 Subfamily D Member 6 (CYP2D6) small molecule antagonists: luciferase reporter qHTS assay (AID 1671196); also: nearly all actives have a fitted effect of over 50% in size
Chain of Cytochrome P450 2D6 (Homo sapiens) (P10635 whole entry, looked up): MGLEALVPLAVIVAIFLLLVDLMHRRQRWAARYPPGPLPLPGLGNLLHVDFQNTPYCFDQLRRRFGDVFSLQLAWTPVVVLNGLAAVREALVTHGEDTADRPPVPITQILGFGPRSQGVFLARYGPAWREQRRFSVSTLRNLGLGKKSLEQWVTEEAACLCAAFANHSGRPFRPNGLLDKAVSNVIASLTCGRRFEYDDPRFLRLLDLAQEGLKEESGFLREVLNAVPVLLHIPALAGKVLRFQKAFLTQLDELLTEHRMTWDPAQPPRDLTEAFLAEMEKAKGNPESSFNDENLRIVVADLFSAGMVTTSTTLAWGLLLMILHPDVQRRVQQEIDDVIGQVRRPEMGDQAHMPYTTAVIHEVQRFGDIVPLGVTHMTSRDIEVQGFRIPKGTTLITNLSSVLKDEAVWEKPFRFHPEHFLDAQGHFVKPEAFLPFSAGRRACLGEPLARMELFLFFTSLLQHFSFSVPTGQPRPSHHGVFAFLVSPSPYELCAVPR
Summary of the method: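 Each well received CYP2D6 with its proluciferin substrate and chemical, sat 10 min, then got NADPH regeneration solution for 1 h at room temperature. Luminescence in RLU served as the activity measure.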
Potency is read from the fitted curve at half-maximal effect.

For CCS(=O)(=O)c1cccnc1S(=O)(=O)NC(=O)Nc1nc(OC)cc(OC)n1, the Potency [1] was “inactive”, the Potency [2] was “inactive” and the Potency [3] was 63.3 µM (active). For the same compound, the Potency [4] was 71 µM (active) and the Potency [5] was “inactive”.
CCCCCCCCCCBr was tested, and the Potency [1] was “inactive”, the Potency [2] was “inactive” and the Potency [3] was “inactive”. For the same compound, the Potency [4] was “inactive”, the Potency [5] was “inactive” and the Potency [6] was “inactive”.
c1ccc2cc3c(cc2c1)-c1cccc2cccc-3c12 was tested, and the Potency [1] was “inactive”, the Potency [2] was “inactive” and the Potency [3] was “inactive”. The Potency [4] was “inactive”, the Potency [7] was 0.197 µM (active) and the Potency [5] was “inactive”. For the same compound, the Potency [6] was “inactive”.
For CC(C)(C)c1ccc(CSc2cnn(C(C)(C)C)c(=O)c2Cl)cc1, the Potency [1] was “inactive”, the Potency [2] was “inactive” and the Potency [3] was 7.96 µM (active). The Potency [4] was 6.33 µM (active), the Potency [7] was 25.2 µM (active) and the Potency [6] was “inactive”.
CC[C@H](C)[C@H]1O[C@]2(C=C[C@@H]1C)C[C@@H]1C[C@@H](C/C=C(\C)[C@@H](O[C@H]3C[C@H](OC)[C@@H](O[C@H]4C[C@H](OC)[C@@H](O)[C@H](C)O4)[C@H](C)O3)[C@@H](C)/C=C/C=C3\CO[C@@H]4[C@H](O)C(C)=C[C@@H](C(=O)O1)[C@]34O)O2 was tested, and the Potency [1] was “inactive”, the Potency [2] was “inactive” and the Potency [3] was 21 µM (active). The Potency [4] was 10.5 µM (active), the Potency [7] was 33.3 µM (active) and the Potency [5] was “inactive”. The Potency [6] was 9.39 µM (active).
With CC(C)(O)c1cnn2c(-c3ccc(F)c(-c4c(F)cccc4C#N)c3)cnc2n1 the Potency [1] was 28.3 µM (active), the Potency [2] was “inactive” and the Potency [3] was 8.94 µM (active). The Potency [4] was 1.26 µM (active), the Potency [5] was “inactive” and the Potency [6] was 35.6 µM (active).
For c1ccc2c(c1)OCC(C1=NCCN1)O2 (stereo unspecified), the Potency [1] was “inactive”, the Potency [2] was “inactive” and the Potency [3] was “inactive”. The Potency [4] was “inactive”, the Potency [7] was “inactive” and the Potency [5] was “inactive”. The Potency [6] was “inactive”.
In the case of C[C@@H](Oc1ccc(Cl)cc1Cl)C(=O)O, the Potency [1] is reported as “inactive”, the Potency [2] is reported as “inactive” and the Potency [3] is reported as “inactive”. For the same compound, the Potency [4] was “inactive”, the Potency [7] was “inactive” and the Potency [5] was “inactive”. The Potency [6] was “inactive”.
CC(=[OH+])/C=C(/C)[O-].CC(=[OH+])/C=C(\C)[O-].CC(=[OH+])/C=C(\C)[O-].[Fe] was tested, and the Potency [1] was “inactive”, the Potency [2] was “inactive” and the Potency [3] was “inactive”. For the same compound, the Potency [4] was “inactive”, the Potency [7] was “inactive” and the Potency [5] was “inactive”.
With CCN(CC)C(=S)[S-].CCN(CC)C(=S)[S-].[Zn+2] the Potency [1] was “inactive”, the Potency [2] was “inactive” and the Potency [3] was 49.8 µM (active). For the same compound, the Potency [4] was 15.8 µM (active), the Potency [7] was “inactive” and the Potency [5] was 8.63 µM (active).
In the case of Nc1c(Oc2ccccc2)cc(O)c2c1C(=O)c1ccccc1C2=O, the Potency [1] is reported as “inactive”, the Potency [2] is reported as “inactive” and the Potency [4] is reported as 17.4 µM (active). For the same compound, the Potency [7] was 1.23 µM (active), the Potency [5] was “inactive” and the Potency [6] was “inactive”.
For CSCCCN=C=S, the Potency [1] was “inactive”, the Potency [2] was “inactive” and the Potency [3] was 71 µM (active). The Potency [7] was “inactive” and the Potency [6] was “inactive”.
CCc1cc(C)cc(CC)c1-c1c(OC(=O)C(C)(C)C)n2n(c1=O)CCOCC2 was tested, and the Potency [1] was “inactive”, the Potency [2] was “inactive” and the Potency [4] was “inactive”. For the same compound, the Potency [7] was “inactive”, the Potency [5] was “inactive” and the Potency [6] was 8.94 µM (active).
With CC(C)[C@H](C(=O)O[C@H](C#N)c1cccc(Oc2ccccc2)c1)c1ccc(Cl)cc1 the Potency [1] was “inactive”, the Potency [2] was “inactive” and the Potency [3] was 7.96 µM (active). For the same compound, the Potency [4] was 5.63 µM (active), the Potency [5] was “inactive” and the Potency [6] was “inactive”.
In the case of CC1(C)CN=C(NN=C(/C=C/c2ccc(C(F)(F)F)cc2)/C=C/c2ccc(C(F)(F)F)cc2)NC1, the Potency [1] is reported as “inactive”, the Potency [2] is reported as “inactive” and the Potency [3] is reported as “inactive”. The Potency [5] was 0.389 µM (active).
C[C@H]1CC[C@@H]2[C@@H](C)[C@H]3[C@H](C[C@H]4[C@@H]5CC=C6CC(O[C@@H]7O[C@H](CO)[C@H](O)[C@H](O[C@@H]8O[C@H](CO)[C@@H](O)[C@H](O)[C@H]8O)[C@H]7O[C@H]7O[C@@H](C)[C@H](O)[C@@H](O)[C@H]7O)CC[C@]6(C)[C@H]5CC[C@]34C)N2C1 (stereo partly specified) was tested, and the Potency [1] was 2.92 µM (active), the Potency [2] was “inactive” and the Potency [3] was “inactive”. The Potency [4] was “inactive”, the Potency [5] was “inactive” and the Potency [6] was “inactive”.
For CC(O)C#N (stereo unspecified), the Potency [1] was “inactive”, the Potency [2] was “inactive” and the Potency [3] was “inactive”. The Potency [7] was “inactive”, the Potency [5] was “inactive” and the Potency [6] was “inactive”.
ClC1=C(Cl)[C@]2(Cl)[C@H]3[C@H]([C@H]4C=C[C@H]3C4)[C@@]1(Cl)C2(Cl)Cl was tested, and the Potency [1] was “inactive”, the Potency [2] was “inactive” and the Potency [3] was 15.9 µM (active). The Potency [7] was “inactive” and the Potency [6] was 1 µM (active).
With SCc1ccco1 the Potency [1] was “inactive”, the Potency [2] was “inactive” and the Potency [3] was 39.9 µM (active). For the same compound, the Potency [7] was 35.6 µM (active) and the Potency [5] was “inactive”.
With CN(C)S(=O)(=O)N(SC(F)(Cl)Cl)c1ccccc1 the Potency [1] was 35.6 µM (active), the Potency [2] was 71 µM (active) and the Potency [3] was 11.2 µM (active). The Potency [7] was 22.4 µM (active), the Potency [5] was 19.5 µM (active) and the Potency [6] was “inactive”.
O=C(Cl)c1ccc(Cl)cc1 was tested, and the Potency [1] was “inactive”, the Potency [2] was “inactive” and the Potency [7] was “inactive”. The Potency [5] was “inactive” and the Potency [6] was “inactive”.
For CCOP(=S)(OCC)SCCS(=O)(=O)CC, the Potency [1] was 35.6 µM (active), the Potency [8] was 2.24 µM (active) and the Potency [3] was 0.1 µM (active). The Potency [4] was 0.894 µM (active), the Potency [7] was 35.6 µM (active) and the Potency [5] was “inactive”. The Potency [6] was 1.59 µM (active).
Cc1cc(C(C)(C)c2cc(C)c(O)c(C)c2)cc(C)c1O was tested, and the Potency [1] was “inactive”, the Potency [2] was “inactive” and the Potency [3] was 1.22 µM (active). For the same compound, the Potency [7] was 38.6 µM (active), the Potency [5] was “inactive” and the Potency [6] was 2.73 µM (active).
